# Laboratory results published in ChEMBL document CHEMBL3988442, “University of Dundee, Small-Polar-MMV Screening Library” (2021).
# For some of these results: Measured potencies and affinities stand elsewhere.
# What was measured:
# Parameters in all cases: scale not given: direction of the effect not stated beside the values
# [1] = biological target: Protein translocase subunit SecA (Escherichia coli (strain K12)) (UniProt P10408); assay: Assay to Identify E. coli SecA ATPase Inhibitors; assay type: functional; conditions: 30 µM
# [2] = biological target: T1, Ubiquitin-activating enzyme e1, putative (Leishmania donovani (strain BPK282A1)) (UniProt E9BSI1); assay: Leishmania donovani Ubiquitin Activating Enzyme (LdE1); assay type: functional; conditions: 30 µM
# T1 sequence (whole entry): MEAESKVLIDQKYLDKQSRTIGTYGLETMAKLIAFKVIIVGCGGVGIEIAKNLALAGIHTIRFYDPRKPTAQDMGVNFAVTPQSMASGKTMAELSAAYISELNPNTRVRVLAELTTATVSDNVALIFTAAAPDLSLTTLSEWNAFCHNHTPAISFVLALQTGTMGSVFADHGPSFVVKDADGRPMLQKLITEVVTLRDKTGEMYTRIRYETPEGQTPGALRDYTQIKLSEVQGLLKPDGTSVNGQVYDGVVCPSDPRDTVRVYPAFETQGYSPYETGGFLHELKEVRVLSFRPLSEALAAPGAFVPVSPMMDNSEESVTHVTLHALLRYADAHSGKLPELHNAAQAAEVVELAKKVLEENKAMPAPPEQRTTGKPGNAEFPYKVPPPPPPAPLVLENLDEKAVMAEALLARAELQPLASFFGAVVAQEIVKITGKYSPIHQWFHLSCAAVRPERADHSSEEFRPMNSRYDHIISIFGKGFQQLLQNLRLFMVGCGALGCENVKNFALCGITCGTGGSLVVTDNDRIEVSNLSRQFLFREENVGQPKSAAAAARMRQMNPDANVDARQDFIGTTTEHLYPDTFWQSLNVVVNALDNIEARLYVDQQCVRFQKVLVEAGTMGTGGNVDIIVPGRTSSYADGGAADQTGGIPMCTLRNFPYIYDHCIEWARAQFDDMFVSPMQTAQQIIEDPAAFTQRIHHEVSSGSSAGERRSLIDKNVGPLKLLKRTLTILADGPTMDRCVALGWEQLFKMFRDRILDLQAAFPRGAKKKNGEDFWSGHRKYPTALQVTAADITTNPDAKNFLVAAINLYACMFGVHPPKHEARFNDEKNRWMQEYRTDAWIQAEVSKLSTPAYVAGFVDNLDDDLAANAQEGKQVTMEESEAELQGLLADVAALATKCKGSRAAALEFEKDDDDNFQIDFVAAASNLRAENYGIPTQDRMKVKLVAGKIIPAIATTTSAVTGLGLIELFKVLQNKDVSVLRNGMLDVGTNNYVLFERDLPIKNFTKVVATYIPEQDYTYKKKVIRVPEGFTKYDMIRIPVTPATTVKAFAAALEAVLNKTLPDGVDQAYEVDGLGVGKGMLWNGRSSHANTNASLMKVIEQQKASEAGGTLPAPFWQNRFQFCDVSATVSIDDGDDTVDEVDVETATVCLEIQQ
# [3] = biological target: AMP-activated protein kinase, AMPK (Homo sapiens) (UniProt P54646+O43741+P54619+Q9UGJ0+Q9Y478+Q13131+Q9UGI9); assay: AMP-dependent Kinase enzyme assay. An in vitro enzyme assay that detects ADP turnover that is directly proportional to AMPK activity. This uses naive AMPK that is activated during the assay with MK-8722; assay type: functional; conditions: 30 µM
# [4] = biological target: Sialic acid-binding Ig-like lectin 9 (Homo sapiens) (UniProt Q9Y336); assay: Hs-Siglec9 ALPHAscreen SOP 20170721; conditions: 10 µM
# Trypanosoma cruzi = assay: Trypanosoma cruzi phosphomannomutase and mannose-1-phosphate guanylyltransferase assay; assay type: functional; conditions: 10 µM
# [5] = biological target: T2, Arginase-2, mitochondrial (Homo sapiens) (UniProt P78540); assay: in vitro enzyme assay to detect the production of urea directly proportional to the activity of Arginase II; assay type: functional; conditions: 33.3 µM; further: in the data most compounds retested in dose-response had high values
# T2 sequence (whole entry): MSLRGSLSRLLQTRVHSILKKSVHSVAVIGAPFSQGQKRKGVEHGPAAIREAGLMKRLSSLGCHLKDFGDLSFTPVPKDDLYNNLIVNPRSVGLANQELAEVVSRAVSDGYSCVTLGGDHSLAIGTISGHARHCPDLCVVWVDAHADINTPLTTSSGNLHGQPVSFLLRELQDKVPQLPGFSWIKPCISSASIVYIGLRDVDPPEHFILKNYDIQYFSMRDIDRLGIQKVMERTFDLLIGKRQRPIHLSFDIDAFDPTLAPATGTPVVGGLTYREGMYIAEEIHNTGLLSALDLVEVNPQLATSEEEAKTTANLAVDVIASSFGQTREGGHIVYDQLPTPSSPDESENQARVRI
# [6] = biological target: T3, Proteasome subunit beta (Trypanosoma cruzi) (UniProt O96673); assay: Trypanosoma cruzi proteasome chymotrypsin-like activity (TcProtChymo) assay.; further: in the data most compounds retested in dose-response had high values; assay type: functional; conditions: 9.37 µM
# T3 sequence (whole entry): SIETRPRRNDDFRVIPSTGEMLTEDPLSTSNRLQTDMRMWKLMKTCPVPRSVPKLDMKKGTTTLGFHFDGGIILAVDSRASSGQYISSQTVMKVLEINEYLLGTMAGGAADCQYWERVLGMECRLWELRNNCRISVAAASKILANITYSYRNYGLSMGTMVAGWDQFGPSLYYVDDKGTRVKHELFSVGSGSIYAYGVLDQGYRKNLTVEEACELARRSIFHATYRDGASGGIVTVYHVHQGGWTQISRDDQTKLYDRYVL
# Homo sapiens = species: Homo sapiens; assay: To identify inhibition of the IFN signalling (Jak-Stat) pathway via expression of an eGFP reporter gene under the control of an IFN-stimulated response element (ISRE) containing MxA promoter.; assay type: functional; conditions: 30 µM
# [7] = biological target: T4, Tyrosyl-tRNA synthetase, putative (Trypanosoma cruzi (strain CL Brener)) (UniProt Q4DSP6); assay: Trypanosoma cruzi tyrosyl tRNA synthetase (TcYRS) _High Tyrosine SOP; assay type: functional; conditions: 30 µM; further: in the data most compounds retested in dose-response had high values
# T4 sequence (whole entry): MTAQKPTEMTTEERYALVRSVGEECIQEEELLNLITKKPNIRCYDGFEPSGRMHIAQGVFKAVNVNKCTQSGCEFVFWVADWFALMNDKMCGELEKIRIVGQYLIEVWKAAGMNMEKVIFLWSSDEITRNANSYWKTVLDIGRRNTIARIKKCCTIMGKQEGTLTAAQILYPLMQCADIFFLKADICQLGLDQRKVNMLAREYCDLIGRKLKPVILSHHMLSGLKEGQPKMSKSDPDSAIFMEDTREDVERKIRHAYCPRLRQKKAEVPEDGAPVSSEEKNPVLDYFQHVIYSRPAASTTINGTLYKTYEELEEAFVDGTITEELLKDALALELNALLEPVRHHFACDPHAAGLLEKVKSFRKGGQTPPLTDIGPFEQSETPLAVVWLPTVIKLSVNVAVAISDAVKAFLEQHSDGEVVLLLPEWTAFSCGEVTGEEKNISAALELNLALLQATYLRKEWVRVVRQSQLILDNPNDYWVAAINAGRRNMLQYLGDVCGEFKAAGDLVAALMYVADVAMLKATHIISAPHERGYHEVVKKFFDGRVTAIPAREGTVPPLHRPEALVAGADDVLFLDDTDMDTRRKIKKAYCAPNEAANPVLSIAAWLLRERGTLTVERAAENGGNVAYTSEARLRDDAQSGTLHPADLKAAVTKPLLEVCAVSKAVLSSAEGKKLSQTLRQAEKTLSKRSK
# [8] = biological target: T4, Tyrosyl-tRNA synthetase, putative (Trypanosoma cruzi (strain CL Brener)); assay: Trypanosoma cruzi tyrosyl tRNA synthetase (TcYRS) SOP; assay type: functional; conditions: 30 µM
# [9] = biological target: Chromo domain-containing protein 1 (Saccharomyces cerevisiae (strain ATCC 204508 / S288c) (Baker's yeast)) (UniProt P32657); assay: ScCHD-1 Enzyme Inhibition Assay; assay type: functional; conditions: 30 µM; further: in the data most compounds retested in dose-response had high values
# Sequence of Chromo domain-containing protein 1 (Saccharomyces cerevisiae (strain ATCC 204508 / S288c) (Baker's yeast)) (P32657 whole entry, the tested form may be a part): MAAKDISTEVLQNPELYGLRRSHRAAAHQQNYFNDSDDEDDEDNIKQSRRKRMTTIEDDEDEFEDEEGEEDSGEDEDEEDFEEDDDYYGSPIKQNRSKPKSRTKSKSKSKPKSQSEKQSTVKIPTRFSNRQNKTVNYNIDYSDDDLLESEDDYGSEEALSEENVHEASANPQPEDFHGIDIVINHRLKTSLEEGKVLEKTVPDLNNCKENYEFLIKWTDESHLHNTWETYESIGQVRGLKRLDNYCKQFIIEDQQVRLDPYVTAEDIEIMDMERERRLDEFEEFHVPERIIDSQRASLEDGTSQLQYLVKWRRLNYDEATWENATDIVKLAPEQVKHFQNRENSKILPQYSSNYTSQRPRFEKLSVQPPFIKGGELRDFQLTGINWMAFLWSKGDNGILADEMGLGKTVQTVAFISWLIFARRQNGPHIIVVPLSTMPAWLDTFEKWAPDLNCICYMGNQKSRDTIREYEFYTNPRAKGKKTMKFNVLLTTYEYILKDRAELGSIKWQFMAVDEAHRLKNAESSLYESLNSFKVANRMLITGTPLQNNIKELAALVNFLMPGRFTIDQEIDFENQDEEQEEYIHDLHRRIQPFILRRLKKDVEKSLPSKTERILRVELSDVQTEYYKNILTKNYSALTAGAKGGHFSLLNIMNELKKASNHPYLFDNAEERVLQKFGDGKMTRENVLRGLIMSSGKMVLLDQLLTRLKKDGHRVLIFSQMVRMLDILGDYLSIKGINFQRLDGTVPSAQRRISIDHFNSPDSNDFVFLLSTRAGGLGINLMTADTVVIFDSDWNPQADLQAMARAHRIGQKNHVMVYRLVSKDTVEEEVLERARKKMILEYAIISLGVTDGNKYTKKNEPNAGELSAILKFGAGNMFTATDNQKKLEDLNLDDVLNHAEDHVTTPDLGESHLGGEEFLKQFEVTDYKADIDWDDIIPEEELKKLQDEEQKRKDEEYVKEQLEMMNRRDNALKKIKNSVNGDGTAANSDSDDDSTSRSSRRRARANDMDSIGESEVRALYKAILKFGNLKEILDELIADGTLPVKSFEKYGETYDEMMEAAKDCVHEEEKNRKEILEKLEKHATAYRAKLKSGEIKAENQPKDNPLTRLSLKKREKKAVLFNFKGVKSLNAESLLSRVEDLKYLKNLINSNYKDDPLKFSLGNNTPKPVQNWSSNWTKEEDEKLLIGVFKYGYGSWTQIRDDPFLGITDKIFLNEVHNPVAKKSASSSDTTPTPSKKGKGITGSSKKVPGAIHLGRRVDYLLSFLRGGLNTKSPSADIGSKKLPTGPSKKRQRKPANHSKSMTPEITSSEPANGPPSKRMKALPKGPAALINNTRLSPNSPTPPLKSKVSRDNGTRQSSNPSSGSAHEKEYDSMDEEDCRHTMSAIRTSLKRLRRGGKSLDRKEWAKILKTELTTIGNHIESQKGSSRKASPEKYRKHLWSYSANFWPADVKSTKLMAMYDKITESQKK
# Sequence of Protein translocase subunit SecA (Escherichia coli (strain K12)) (P10408 whole entry): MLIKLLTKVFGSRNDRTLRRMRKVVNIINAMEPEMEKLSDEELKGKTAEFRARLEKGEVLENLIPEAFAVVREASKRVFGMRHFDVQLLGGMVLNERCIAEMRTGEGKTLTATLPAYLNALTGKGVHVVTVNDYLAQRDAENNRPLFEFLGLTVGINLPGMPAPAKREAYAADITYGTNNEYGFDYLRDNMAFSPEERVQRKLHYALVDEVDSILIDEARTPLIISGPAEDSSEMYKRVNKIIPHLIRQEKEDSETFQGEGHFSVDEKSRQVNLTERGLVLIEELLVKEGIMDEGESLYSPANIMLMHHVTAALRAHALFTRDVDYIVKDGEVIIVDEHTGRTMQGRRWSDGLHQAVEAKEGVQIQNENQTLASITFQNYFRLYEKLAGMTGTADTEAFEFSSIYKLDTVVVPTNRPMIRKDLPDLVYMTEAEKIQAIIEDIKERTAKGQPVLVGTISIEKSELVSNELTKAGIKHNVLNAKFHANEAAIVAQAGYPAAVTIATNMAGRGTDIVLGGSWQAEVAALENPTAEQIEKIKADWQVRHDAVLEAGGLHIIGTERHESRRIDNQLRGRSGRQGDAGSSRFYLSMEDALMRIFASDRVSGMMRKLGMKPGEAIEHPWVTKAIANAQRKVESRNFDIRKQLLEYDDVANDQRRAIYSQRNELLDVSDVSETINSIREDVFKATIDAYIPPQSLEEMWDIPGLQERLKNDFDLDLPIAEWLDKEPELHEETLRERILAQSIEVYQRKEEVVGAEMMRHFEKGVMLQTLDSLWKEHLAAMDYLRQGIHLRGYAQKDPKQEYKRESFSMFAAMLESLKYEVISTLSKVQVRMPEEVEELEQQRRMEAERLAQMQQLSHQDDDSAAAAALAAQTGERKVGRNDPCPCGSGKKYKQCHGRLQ
# Sequence of Sialic acid-binding Ig-like lectin 9 (Homo sapiens) (Q9Y336 whole entry): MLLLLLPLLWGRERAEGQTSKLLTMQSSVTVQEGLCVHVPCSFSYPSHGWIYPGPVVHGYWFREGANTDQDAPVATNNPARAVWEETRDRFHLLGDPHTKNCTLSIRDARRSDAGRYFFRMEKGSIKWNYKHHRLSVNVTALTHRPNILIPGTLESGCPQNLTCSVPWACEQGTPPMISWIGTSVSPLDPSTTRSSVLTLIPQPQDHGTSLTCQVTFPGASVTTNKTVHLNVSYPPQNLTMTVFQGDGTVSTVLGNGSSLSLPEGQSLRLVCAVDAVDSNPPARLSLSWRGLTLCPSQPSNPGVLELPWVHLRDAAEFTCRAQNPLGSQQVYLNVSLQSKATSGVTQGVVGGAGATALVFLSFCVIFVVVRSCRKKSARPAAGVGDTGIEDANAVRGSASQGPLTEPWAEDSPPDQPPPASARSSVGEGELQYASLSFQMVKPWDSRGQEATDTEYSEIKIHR
SMILES,Percent Effect [1],Percent Effect [2],Percent Effect [3],Percent Effect [4],Percent Effect (Trypanosoma cruzi),Percent Effect [5],Percent Effect [6],Percent Effect (Homo sapiens),Percent Effect [7],Percent Effect [8],Percent Effect [9]
OCC1CCCN1c1cc(N2CCC(OC3CCCC3)CC2)ncn1 (stereo unspecified),-0.479%,23.4%,-10.1%,-5.43%,3.04%,2.32%,15.8%,-7.13%,7.62%,23.5%,-22.6%
CCN1CC2(CC1=O)CN(Cc1cnn(C)c1)CCN(C(=O)C(C)C)C2 (stereo unspecified),-6.68%,5.41%,0.933%,-1.78%,-1.17%,-1.67%,7.52%,8.39%,7.92%,6.1%,2.63%
O=C1NCC[C@]12CN(Cc1ccoc1)C[C@H]2c1ccccc1,4.22%,15.6%,11.9%,-15.6%,-8.38%,1.94%,13.8%,11%,4.23%,6.41%,-8.29%
CCc1nc(CC(=O)Nc2cnn(CC3CCCO3)c2)cs1 (stereo unspecified),-2.62%,8.11%,-12.1%,-2.05%,-0.965%,-1.43%,7.59%,0.276%,-4.76%,-2.44%,-1.6%
CC(C)(C)c1ccc(C2(C(=O)NCCCS(C)(=O)=O)CC2)cc1,-2.57%,7.79%,1.11%,4.51%,-7.77%,-1.38%,7.16%,0.292%,1.07%,6.17%,-0.462%
CCSCC(C)NCc1nncn1C1CCCCC1 (stereo unspecified),-0.842%,6.94%,-1.51%,-1.31%,2.23%,0.883%,16%,-2.28%,11.6%,20.5%,-4.13%
CCC1CN(CCNC(C)=O)CCN1CCOC (stereo unspecified),-0.705%,16.2%,-10.5%,-8.99%,-2.74%,-4.81%,18.2%,5.73%,7.39%,13.6%,-5.61%
O=C(CC1CCCC1)NCCn1ccc(-c2ccccn2)n1,-2.17%,2.6%,9.65%,12%,-3.85%,0.645%,-2.09%,-8.59%,2.12%,6.41%,-2.03%
COc1cc(C(=O)NS(=O)(=O)c2cccc(C#N)c2)cc(Cl)c1OC,-2.08%,-5.41%,2.84%,4.53%,3.44%,3.51%,1.79%,-7.05%,-6.93%,-1.22%,6.51%
COCCNC(=O)c1ccc(C)c(-n2cccc2)c1,2.25%,13.2%,4.41%,-4.12%,-3.8%,-2.37%,14.3%,-4.52%,7.45%,7.79%,-3.58%
N#Cc1ccccc1OCCN1CCC(N2CCNC2=O)CC1,-1.9%,5.41%,-4.78%,2.6%,0.65%,-1.29%,6.28%,8.35%,6.93%,13.4%,-0.203%
